Assay outcomes deposited in PubChem BioAssay by National Center for Advancing Translational Sciences (NCATS).
Hits are enriched below; roughly 9.2% of the tested compounds scored in any of these assays.
NPC1 prom act: qHTS Assay for NPC1 Promoter Activators | Huh7 NPC1 promoter luciferase reporter, 24 h | Potency, µM (series often up to 9.22 µM), actives largely listed as activators | 2.4% of 320,000 active; note: nearly all actives have a fitted effect of over 60% in size
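In 1536-well qHTS, Huh7 cells harboring an NPC1 promoter–luciferase construct received compound for 24 h; activation was quantified by luminescence following luciferase reagent addition.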
ELG1 genotoxic: qHTS screen for small molecules that induce genotoxicity in human embryonic kidney (HEK293T) cells expressing luciferase-tagged ELG1; AID 504466, 2011; Potency, µM (top dose mostly 46 µM), most hits filed as activators; 1.3% of 330,000 active; HEK293T ELG1-luciferase reporter, luminescence, 16 h; note: nearly all actives have a fitted effect of over 60% in size
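Cells (2,000/well) expressing the ELG1-luciferase fusion are dosed by pin tool and kept 16 hr at 37 °C, 5% CO2. Signal comes from ONE-Glo luciferase reagent after 30 min at room temperature.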
SMN2 splice enh: qHTS Assay for Enhancers of SMN2 Splice Variant Expression. 2.8% of 210,000 active. HEK293 SMN2-luciferase splicing reporter, luminescence, 30-36 h. AID 1458, 2008. Potency, µM (top dose mostly 46.1 µM), usual class: activators; note: nearly all actives have a fitted effect of over 55% in size
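HEK293 cells carry an SMN2 […]–luciferase reporter in which exon 7 inclusion puts luciferase in frame. Cells were plated 10-12 h before compound addition, then incubated 30-36 h at 37C. ONE-Glo luminescence was read; sodium butyrate at 4.5 mM final served as control.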
ELG1 DNA repair: qHTS screen for small molecules that inhibit ELG1-dependent DNA repair in human embryonic kidney (HEK293T) cells expressing luciferase-tagged ELG1 | HEK293T ELG1-luciferase reporter, luminescence, 16 h; DNA damage induced by 5-fluorouridine | Potency, µM (highest dose often 46.1 µM), usual class: inhibitors | 2.3% of 330,000 active | AID 504467, 2011; note: nearly all actives have a fitted effect of over 55% in size
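HEK293T cells expressing luciferase-tagged ELG1 (2,000/well) received 5-Fluorouridine plus compound or DMSO for 16 hr at 37 °C. Luciferase was read by ONE-Glo luminescence after 30 min at room temperature.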
Rab9 promoter act: qHTS Assay for Rab9 Promoter Activators. 2.8% of 320,000 active. Huh7 Rab9 promoter-luciferase reporter, luminescence, 24 h. Potency, µM (titrated, usually from 9.22 µM), hits mostly activators. AID 485297, 2010; note: nearly all actives have a fitted effect of over 60% in size
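Using Huh7 cells stably transfected with Rab9 promoter–luciferase, compounds were incubated 24 h at 37 °C, 5% CO2; luciferase luminescence was read 10 min after reagent addition.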
FLuc modulator: qHTS profiling assay for firefly luciferase inhibitor/activator using purifed enzyme and Km concentrations of substrates (counterscreen for miR-21 project); purified FLuc, Km substrates, luminescence inhibition; Potency, µM (top dose mostly 57.5 µM), most hits filed as inhibitors; 6.9% of 360,000 active; AID 588342, 2011; note: nearly all actives have a fitted effect of over 55% in size
Target sequence (P08659 whole entry, looked up): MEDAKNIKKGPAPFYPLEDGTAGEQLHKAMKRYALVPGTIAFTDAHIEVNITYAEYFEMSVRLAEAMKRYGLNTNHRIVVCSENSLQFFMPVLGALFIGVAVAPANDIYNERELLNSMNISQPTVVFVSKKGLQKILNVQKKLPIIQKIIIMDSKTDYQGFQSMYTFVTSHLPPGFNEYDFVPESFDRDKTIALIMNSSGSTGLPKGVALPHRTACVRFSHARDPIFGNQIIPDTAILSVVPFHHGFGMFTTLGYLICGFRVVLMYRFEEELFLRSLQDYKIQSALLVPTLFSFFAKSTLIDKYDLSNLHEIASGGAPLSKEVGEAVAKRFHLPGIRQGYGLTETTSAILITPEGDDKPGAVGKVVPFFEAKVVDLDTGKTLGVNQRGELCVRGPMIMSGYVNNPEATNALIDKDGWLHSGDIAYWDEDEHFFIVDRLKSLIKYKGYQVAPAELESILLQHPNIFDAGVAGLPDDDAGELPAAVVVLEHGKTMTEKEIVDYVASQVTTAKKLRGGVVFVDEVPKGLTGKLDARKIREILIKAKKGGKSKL
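Purified P. pyralis luciferase (10nM final) with 10uM D-luciferin and 10uM ATP (Km levels) in 50mM Tris acetate pH 7.5, 10mM Mg acetate, 0.01% Tween-20, 0.05% BSA; qHTS 6-point titration, ~60 µM downward; luminescence read.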
Large screens that a line does not name were inactive. Calls come from the whole dose curve; as a rule, active = well fitted curve in the direction sought with a large enough effect; inconclusive = small, poorly fitted or top-dose-only effect, or another doubt; inactive = no such curve, though single readings can be large; an effect the other way counts as inactive or inconclusive.

COc1ccc(Br)cc1/C=C/c1ccc2cccc(O)c2n1	FLuc modulator inconclusive (no result: SMN2 splice enh)
COC(=O)CSc1nnc(NC(=O)c2ccc3c(c2)OCO3)s1	ELG1 genotoxic 14.6µM, ELG1 DNA repair inconclusive, Rab9 promoter act inconclusive, FLuc modulator 0.536µM (no result: SMN2 splice enh)
Cc1ccccc1C(=O)Nc1cccc(-c2cn3ccccc3n2)c1	ELG1 DNA repair inconclusive, FLuc modulator 6.7µM
Cc1cc2cc(CNC(=O)C(C)Oc3ccccc3)ccc2n1C (stereo not given)	none (no result: SMN2 splice enh)
CCn1c(=O)c(C(=O)CN2CCN(S(=O)(=O)c3cc(C)ccc3C)CC2)c(N)n(Cc2ccccc2)c1=O	ELG1 DNA repair 6.51µM
CN1CCN(c2ccc(NC(=O)c3cccc(OCc4ccccc4)c3)cc2)CC1	ELG1 DNA repair inconclusive, FLuc modulator 7.6µM
CCOc1ccc(NC(=S)c2ccc3ccccc3n2)cc1	NPC1 prom act 3.5µM, ELG1 DNA repair inconclusive, Rab9 promoter act inconclusive, FLuc modulator inconclusive (no result: SMN2 splice enh)
Cc1ccc2nc(C(F)(F)F)c(C#N)c(N)c2c1	SMN2 splice enh 14µM, ELG1 DNA repair inconclusive
O=C(COC(=O)CCN1C(=O)C2CC=CCC2C1=O)Nc1ccc(Cl)cc1F (stereo not given)	none (no result: SMN2 splice enh)
COc1cccc(/C=C/C(=O)NNC(=O)c2ccco2)c1OC	NPC1 prom act inconclusive, ELG1 genotoxic inconclusive, ELG1 DNA repair inconclusive, Rab9 promoter act 4µM, FLuc modulator 11µM (no result: SMN2 splice enh)
Cc1ccc(-c2nc3sc(CCNC(=O)c4ccc(Br)o4)c(C)n3n2)cc1	FLuc modulator 11µM (no result: NPC1 prom act, ELG1 genotoxic, SMN2 splice enh, ELG1 DNA repair, Rab9 promoter act)
COCc1cc(=O)[nH]c(Nc2nc3ccc(C)cc3o2)n1	ELG1 genotoxic 23µM, ELG1 DNA repair inconclusive, FLuc modulator 17µM
Cc1csc(SCC(=O)Nc2sccc2C(N)=O)n1	NPC1 prom act inconclusive, ELG1 genotoxic inconclusive, SMN2 splice enh 13µM, ELG1 DNA repair inconclusive, Rab9 promoter act inconclusive, FLuc modulator inconclusive
COc1cc(CN2CCCC(C(=O)N3CCc4ccccc4C3)C2)cc(OC)c1OC (stereo not given)	ELG1 DNA repair inconclusive (no result: SMN2 splice enh)
Cc1ccc(Cl)cc1N1CCN(S(=O)(=O)c2ccc3[nH]c4c(c3c2)CCCCC4)CC1	none (no result: NPC1 prom act, ELG1 genotoxic, SMN2 splice enh, ELG1 DNA repair, Rab9 promoter act)
O=C(COC(=O)/C=C/c1ccco1)NCCc1ccccc1	none
CCOc1ccc(NC(=O)CCNS(=O)(=O)c2ccc3c(c2)CCCC(=O)N3)cc1	none (no result: NPC1 prom act, ELG1 genotoxic, SMN2 splice enh, ELG1 DNA repair, Rab9 promoter act)
CC(=O)Oc1ccc(C(=O)NCCc2ccccc2)cc1	NPC1 prom act 0.4µM, SMN2 splice enh 8.9µM, ELG1 DNA repair inconclusive, Rab9 promoter act 0.5µM, FLuc modulator 9.5µM
O=[N+]([O-])c1ccccc1N/N=C\c1ccccc1F	NPC1 prom act inconclusive, ELG1 genotoxic 5.8µM, ELG1 DNA repair inconclusive, Rab9 promoter act 2.8µM, FLuc modulator inconclusive (no result: SMN2 splice enh)
Cc1ccc(Nc2nc(C)cc(C)n2)c(Br)c1	ELG1 DNA repair inconclusive, FLuc modulator 21µM
COc1cccc(-c2nn(-c3ccccc3)cc2CO)c1	FLuc modulator 13.5µM (no result: NPC1 prom act, ELG1 genotoxic, ELG1 DNA repair, Rab9 promoter act)
CCN1C(=O)/C(=C/c2ccc(C)o2)N(C)C1=S	ELG1 DNA repair inconclusive
CCCCN(CCCC)CC(O)Cn1cc(/C=C/C(=O)c2ccccc2)c2ccccc21 (stereo not given)	none (no result: NPC1 prom act, ELG1 genotoxic, ELG1 DNA repair, Rab9 promoter act)
CCCc1cc(=O)n2[nH]c(NCc3c(Cl)cccc3Cl)nc2n1	none
Cc1cc(OC(C)C(=O)Nc2ccncc2)ccc1Cl (stereo not given)	ELG1 DNA repair inconclusive (no result: SMN2 splice enh)
CCCCC(=O)Nc1ccc(C(=O)NNC(=O)c2ccc(C)c(Br)c2)cc1	ELG1 genotoxic inconclusive (no result: SMN2 splice enh)
CCCCC(=O)Nc1cccc(-c2cn3ccccc3n2)c1	ELG1 DNA repair inconclusive, FLuc modulator 12µM (no result: SMN2 splice enh)
